IDE exosite inh = insulin-degrading enzyme (human) exo-site inhibition. actives 6.3% (n = 17,000). purified IDE, FL-6b probe fluorescence polarization; hits give low values. z-score at 20 µM. AID 1259349. P14735;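 active = z-score of -3 or lower, meaning strong loss of probe binding signal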;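 note: His-tagged human IDE residues 42-1019 made in E. coli with 30 nM FL-6b probe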
Target sequence (P14735 42-1019 limits assumed): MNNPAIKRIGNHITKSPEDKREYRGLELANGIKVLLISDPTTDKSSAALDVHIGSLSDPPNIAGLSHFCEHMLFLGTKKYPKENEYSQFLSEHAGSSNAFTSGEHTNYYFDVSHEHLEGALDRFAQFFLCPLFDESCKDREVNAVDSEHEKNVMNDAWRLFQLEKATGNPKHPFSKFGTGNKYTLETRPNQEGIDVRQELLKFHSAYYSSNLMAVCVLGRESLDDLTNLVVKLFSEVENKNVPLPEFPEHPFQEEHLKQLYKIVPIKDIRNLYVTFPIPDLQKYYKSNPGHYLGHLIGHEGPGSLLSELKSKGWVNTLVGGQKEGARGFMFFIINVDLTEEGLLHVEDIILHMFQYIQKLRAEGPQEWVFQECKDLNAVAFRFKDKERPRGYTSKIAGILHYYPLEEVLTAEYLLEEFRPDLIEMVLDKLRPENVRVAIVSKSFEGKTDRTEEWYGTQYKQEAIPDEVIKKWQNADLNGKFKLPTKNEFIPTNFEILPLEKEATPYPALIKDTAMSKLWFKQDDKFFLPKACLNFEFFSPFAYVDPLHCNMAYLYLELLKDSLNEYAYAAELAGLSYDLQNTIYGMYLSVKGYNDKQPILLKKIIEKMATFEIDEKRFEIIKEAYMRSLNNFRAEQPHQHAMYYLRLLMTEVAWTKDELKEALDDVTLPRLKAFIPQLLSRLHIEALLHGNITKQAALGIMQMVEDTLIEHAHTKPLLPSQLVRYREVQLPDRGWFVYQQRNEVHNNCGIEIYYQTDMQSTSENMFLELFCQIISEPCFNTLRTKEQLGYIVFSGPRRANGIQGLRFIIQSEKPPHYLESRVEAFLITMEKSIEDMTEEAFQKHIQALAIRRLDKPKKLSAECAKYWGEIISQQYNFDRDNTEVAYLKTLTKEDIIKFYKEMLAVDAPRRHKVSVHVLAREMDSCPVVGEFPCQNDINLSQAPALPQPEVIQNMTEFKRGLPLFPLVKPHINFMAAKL
Each line names hits and unclear results; the compound was inactive in the other large screens; ! = repeats disagree. Many of the other results were omitted from the sample, so hits are more common in it than they were.

OC[C@H]1[C@@H](c2ccc(-c3ccccc3F)cc2)[C@H]2CN(Cc3ccncc3)CCCCN21	none
O=C(Cc1cccnc1)N1CC(=O)N2[C@@H](CO)[C@H](c3ccc(/C=C/c4ccccc4)cc3)[C@@H]2C1	none
O=C(c1cnccn1)N1CC(=O)N2[C@@H](CO)[C@H](c3ccc(/C=C/c4ccccc4)cc3)[C@@H]2C1	IDE exosite inh -6.5
O=C(Nc1ccccc1)N1CC(=O)N2[C@H](CO)[C@H](c3ccc(-c4ccc(F)cc4)cc3)[C@@H]2C1	none
CN(C)C(=O)c1cccc(-c2ccc([C@@H]3[C@@H](CO)N4C(=O)CN(C(=O)Cc5ccccc5)C[C@H]34)cc2)c1	none
CO[C@H]1CN(C)C(=O)c2cc(NC(=O)Nc3cc(F)ccc3F)ccc2OC[C@@H](C)NC[C@@H]1C	none
O=C(C[C@H]1CC[C@H]2NC[C@H](O)COC[C@@H]2O1)Nc1nccs1	none
CCC(=O)N1CCCCN2[C@H](CO)[C@H](c3ccc(C#Cc4ccccc4)cc3)[C@@H]2C1	IDE exosite inh -8.8
CN(C)C(=O)c1cccc(-c2ccc([C@H]3[C@@H](CO)N4C(=O)CN(C(=O)C5CCC5)C[C@@H]34)cc2)c1	none
CC(=O)N1CCCCN2[C@@H](CO)[C@@H](c3ccc(C#Cc4ccccc4F)cc3)[C@@H]2C1	none
O=C(c1ccncc1)N1C[C@H]2[C@@H](c3ccccc31)[C@H](CO)N2Cc1ccccc1F	none
Cc1ccccc1S(=O)(=O)N1C[C@@H](O)COC[C@@H]2O[C@@H](CC(=O)N3CCCCC3)CC[C@H]21	none
COc1cccc(NC(=O)N2CC(=O)N3[C@H](C2)[C@@H](c2ccc(Br)cc2)[C@@H]3CO)c1	IDE exosite inh -3.24
COCC(=O)Nc1ccc2c(c1)[C@H]1C[C@H](CC(=O)N3CCOCC3)O[C@H](CO)[C@H]1O2	none
O=C(C[C@H]1C[C@H]2c3cc(NS(=O)(=O)c4ccc(F)cc4)ccc3O[C@H]2[C@@H](CO)O1)N1CCc2ccccc2C1	none
COCC(=O)N1CC(=O)N2[C@H](C1)[C@H](c1ccc(-c3ccccc3F)cc1)[C@@H]2CO	none
COc1ccc(NC(=O)N2[C@@H]3CNC[C@H]2C3c2ccc(-c3cccc(C(=O)N(C)C)c3)cc2)cc1 (stereo not given in full)	none
O=C(c1cnccn1)N1CC(=O)N2[C@H](CO)[C@@H](c3ccc(/C=C/c4ccccc4)cc3)[C@@H]2C1	IDE exosite inh -5.5
CN(C[C@@H]1[C@@H](c2ccccc2)[C@H](CO)N1CC1CC1)C(=O)c1cccc(F)c1	none
N#C[C@H]1[C@@H](c2ccc(C#Cc3ccccc3F)cc2)[C@@H](CO)N1C(=O)C1CCOCC1	IDE exosite inh -3.7
COc1cccc(S(=O)(=O)N[C@H]2CC[C@@H](CC(=O)NC3Cc4ccccc4C3)O[C@H]2CO)c1	none
COc1ccc(-c2ccc([C@H]3[C@@H](CO)N4C(=O)CNC[C@H]34)cc2)cc1	IDE exosite inh -3.18
C[C@H](CO)N1C[C@H](C)[C@@H](CN(C)C(=O)C2CCCCC2)OCCCC[C@H](C)Oc2ccc(NS(=O)(=O)c3ccccc3)cc2C1=O	none
CC(C)NC(=O)N1[C@H](CO)[C@@H](c2ccccc2)C12CN(Cc1cc(F)cc(F)c1)C2	none
O=C(c1ccccc1)N1CC(=O)N2[C@H](CO)[C@@H](c3ccc(/C=C/c4ccccc4)cc3)[C@H]2C1	none
COCC(=O)N1CCCCN2[C@@H](CO)[C@@H](c3ccc(C#Cc4cccnc4)cc3)[C@@H]2C1	none
O=C(CC1CC1)N1CC(=O)N2[C@H](CO)[C@H](c3ccc(C#Cc4ccc(F)cc4)cc3)[C@H]2C1	none
Cc1ccccc1S(=O)(=O)N1C[C@@H](O)COC[C@H]2O[C@@H](CC(=O)N3CCCCC3)CC[C@@H]21	none
COc1ccc(-c2ccc([C@@H]3[C@H](CO)N4CCCCN(C(=O)NC(C)C)C[C@@H]34)cc2)cc1	IDE exosite inh -5.6
N#C[C@H]1[C@@H](c2ccccc2-c2ccc(F)cc2)[C@@H](CO)N1c1ncc(-c2ccccc2)s1	none
CCC(=O)N1CCCCN2[C@H](C1)[C@H](c1ccc(C#Cc3cccnc3)cc1)[C@@H]2CO	IDE exosite inh -3.5
O=S(=O)(Cc1ccccc1)N1CCCCN2[C@H](C1)[C@@H](c1ccc(C#Cc3ccccc3)cc1)[C@@H]2CO	none
O=C(C1CCCC1)N1CC(=O)N2[C@@H](CO)[C@@H](c3ccc(C#CC4CCCC4)cc3)[C@@H]2C1	none
CS(=O)(=O)N1CC(=O)N2[C@H](C1)[C@@H](c1ccc(C#Cc3cccc(F)c3)cc1)[C@@H]2CO	none
COc1ccc2c3c([nH]c2c1)[C@H](CO)N(C(=O)CC1CC1)CC31CCN(Cc2ccncc2)CC1	none
COc1ccc2c3c([nH]c2c1)[C@H](CO)N(S(=O)(=O)c1ccc(C)cc1)CC31CCN(Cc2nccs2)CC1	none
C/C=C/c1ccc([C@H]2[C@@H](CO)N(C(=O)CC)[C@@H]2CNC(=O)CC)cc1	none
CN(C)CC(=O)Nc1ccc2c(c1)C(=O)N(C)[C@H]1CC[C@H](CC(=O)Nc3cccc(Cl)c3)O[C@@H]1CO2	none
C[C@@H]1CN([C@@H](C)CO)C(=O)c2ccccc2-c2ccccc2CO[C@@H]1CN(C)Cc1cccc(C(=O)O)c1	none
O=C(Cc1ccccn1)N1CC(=O)N2[C@@H](CO)[C@H](c3ccc(-c4ccccc4)cc3)[C@@H]2C1	none
N#C[C@H]1[C@H](c2ccccc2C2=CCCC2)[C@@H](CO)N1C(=O)C1CC1	none
COCC(=O)N1CCCCN2[C@H](CO)[C@H](c3ccc(-c4cccc(C)c4)cc3)[C@@H]2C1	none
O=C(c1ccccn1)N1CC(=O)N2[C@@H](CO)[C@@H](c3ccc(C#CCc4ccccc4)cc3)[C@@H]2C1	IDE exosite inh -4.66
CCCNC(=O)N1CC(=O)N2[C@H](CO)[C@@H](c3ccc(-c4ccc(C)cc4)cc3)[C@@H]2C1	none
O=C(c1cccnc1)N1CCCCN2[C@@H](CO)[C@H](c3ccc(C#Cc4cccnc4)cc3)[C@@H]2C1	none
COc1cccc(NC(=O)N2[C@@H]3CNC[C@H]2C3c2ccc(-c3cccnc3)cc2)c1 (stereo not given in full)	none
CCCC#Cc1ccc([C@@H]2[C@H]3CN(S(=O)(=O)Cc4ccccc4)CCCCN3[C@H]2CO)cc1	none
COCC#Cc1ccc([C@@H]2[C@H](CO)N3C(=O)CN(C(=O)Nc4ccc(F)cc4)C[C@@H]23)cc1	none
COc1ccc(C#Cc2ccc([C@@H]3[C@H](CO)N4CCCCN(C(=O)Nc5ccccc5F)C[C@@H]34)cc2)cc1	none
N#C[C@@H]1[C@H](c2ccc(C#Cc3ccccc3F)cc2)[C@@H](CO)N1C(=O)C1CCC1	IDE exosite inh -4.8
COc1ccccc1S(=O)(=O)N1[C@@H]2CNC[C@H]1C2c1ccc(/C=C/c2ccccc2)cc1 (stereo not given in full)	IDE exosite inh -5.2!
COCC(=O)N1CCCCN2[C@@H](CO)[C@H](c3ccc(-c4ccccc4)cc3)[C@@H]2C1	none
CCCNC(=O)N1CC(=O)N2[C@@H](CO)[C@H](c3ccc(-c4ccc(F)cc4)cc3)[C@@H]2C1	none
Cc1cccc(-c2ccc([C@@H]3[C@@H](CO)N4CCCCN(C(=O)c5cccnc5)C[C@H]34)cc2)c1	IDE exosite inh -4.3
Cc1ccc(S(=O)(=O)N(C)C[C@H]2OCCCC[C@H](C)Oc3ccc(NC(=O)c4ccncc4)cc3C(=O)N([C@@H](C)CO)C[C@@H]2C)cc1	none
COCC#Cc1ccc([C@@H]2[C@H]3CN(C(=O)NC4CCCC4)CCCCN3[C@H]2CO)cc1	none
CCC(=O)N1CCCCN2[C@H](C1)[C@@H](c1ccc(C#Cc3cccnc3)cc1)[C@@H]2CO	none
COc1ccc2c3c([nH]c2c1)[C@@H](CO)N(C(=O)C1CCOCC1)CC31CCN(Cc2cccc(F)c2)CC1	none
